Measured values as given in PubChem BioAssay (NCI).
Compounds without any hit were thinned out: in the full panel of roughly 83,000, 20% have a hit.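 Percent growth is the endpoint: 0 to 100 indicates growth inhibition (40 means 60% inhibition), 0 means no net growth, and negative values indicate cell death.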 A number with no mark means an inactive call. The source made the active and inactive calls. The calls were made as follows: active = growth percent below 10; inactive = the rest.

Columns and labels:
Assay in all cases: NCI-60 one-dose screen, 48 h (100 = growth as untreated, 0 = no growth, -100 = all killed)
Details in all cases: 10 µM unless noted
NCI-H226 lung = tested on: NCI-H226 lung
NCI-H322M lung = tested on: NCI-H322M lung
HOP-62 NSCLC = tested on: HOP-62 NSCLC
NCI-H460 lung = tested on: NCI-H460 lung
HOP-92 NSCLC = tested on: HOP-92 NSCLC
NCI-H522 lung = tested on: NCI-H522 lung
A549/ATCC NSCLC = tested on: A549/ATCC NSCLC
786-0 renal = tested on: 786-0 renal
COLO 205 colon = tested on: COLO 205 colon

Structure (SMILES) | growth (NCI-H226 lung) | growth (NCI-H322M lung) | growth (HOP-62 NSCLC) | growth (NCI-H460 lung) | growth (HOP-92 NSCLC) | growth (NCI-H522 lung) | growth (A549/ATCC NSCLC) | growth (786-0 renal) | growth (COLO 205 colon)
Oc1c(CCl)cc(Cl)cc1Cc1cc(Cl)cc(Cc2cc(Cl)cc(CCl)c2O)c1O | 32.4% | 4.12% (active) | 57.2% | 11.9% | -18.3% (active) | -10.9% (active) | 46.5% | 55.3% | 68.3%
O=C(Nc1ccc(S(=O)(=O)NC2CCCCCC2)cc1)C(c1ccccc1)S(=O)(=O)c1ccc(F)cc1 (centres undefined) | -21.5% (active) | 17.1% | -17.4% (active) | 1.37% (active) | -12.2% (active) | -16% (active) | -12.4% (active) | 20.4% | -18% (active)
Nc1ccc(C2=NN(C(=O)c3cc(-c4ccc(Cl)cc4)nc4ccccc34)C(c3ccccc3)C2)cc1 (centres undefined) | 53% | 45.7% | 35.4% | 18.8% | 50.9% | 24% | 40.7% | 21.7% | 30%
Cc1c(Cl)cccc1NC(=O)c1sc2nc3c(cc2c1N)CCCCCC3 | 52.2% | 45.6% | – | 8.77% (active) | 29.3% | -27.7% (active) | 19.1% | 23.3% | -12% (active)
COc1cc(C2=NNC(c3ccc(N(C)C)cc3)C2)cc(OC)c1OC (centres undefined) | 62.2% | 46.2% | – | 10.5% | 29.2% | -6.25% (active) | 24.5% | 23% | 5.74% (active)
CCOC(=O)NCCc1nc2c([nH]1)c(=O)n(C)c(=O)n2C | 105% | 103% | 115% | 106% | 93.5% | 92.5% | 104% | 102% | 109%
CN1CCN(CC#CCOC(=O)CNC(=O)[C@]23CCC(C)(C)C[C@H]2C2=CC[C@@H]4[C@@]5(C)CC[C@H](O)C(C)(C)[C@@H]5CC[C@@]4(C)[C@]2(C)CC3)CC1 | 93.5% | 94.2% | 90.4% | 96.4% | 88.7% | 87.8% | 79.2% | 80.3% | 85.4%
COc1cc(N=Nc2cc(S(=O)(=O)O)cc3cc(S(=O)(=O)O)cc(O)c23)c(C)cc1N=Nc1c(S(=O)(=O)O)cc2cc(Nc3ccccc3)ccc2c1O | 114% | 93.7% | 102% | 106% | 103% | 80.1% | 101% | 102% | 129%
CCC1=C[C@H]2CN(CCc3c([nH]c4ccccc34)[C@@](C(=O)OC)(c3cc4c(cc3OC)N(C)[C@H]3[C@@](O)(C(=O)OC)[C@H](OC(C)=O)[C@]5(CC)[C@@H]6C[C@@H]6CN6CC[C@]43[C@@H]65)C2)C1 | 47.9% | 66.1% | – | 5.3% (active) | -7.42% (active) | -29% (active) | 17.7% | 12.6% | –
C[C@]12CC[C@@H]3c4ccc(O)cc4CC[C@H]3[C@@H]1C[C@H](O)C2 | 104% | 89.5% | – | 74.3% | 86.1% | 54.6% | 49.5% | 88.1% | 128%
CCC[S@@](=O)c1ccc2nc(NC(=O)OC)[nH]c2c1 | 85.6% | 96% | 66.2% | 99.5% | 84% | 59.9% | 65.7% | 91.6% | 96.4%
CCOC(=O)c1c(C)nc2c(c1N)CC(=O)N2CCc1ccccc1 | 42.1% | 59.3% | 5.73% (active) | 6.52% (active) | 25.3% | -6.01% (active) | 23% | 8.72% (active) | 10.7%
NC(N)=NC(N)=Nc1cc2ccccc2c2ccccc12 | 54.3% | 53.3% | 38.3% | 21.9% | – | 7.5% (active) | 41.1% | 14.4% | -59% (active)
O=c1c2ccccc2oc2ccc(OCCCCCCN3CCCCCC3)cc12 | 74.1% | 74.3% | 74.1% | 35% | 74.6% | 46% | 40.4% | 27.1% | -5.01% (active)
N#Cc1c(-c2ccc(F)cc2)nc(N/N=C/c2c[nH]c3ccccc23)nc1N1CCOCC1 | 125% | 66.5% | 69.6% | 16.5% | 68.1% | 46.3% | 47.1% | -24.4% (active) | 40.1%
N#Cc1c(-c2ccc(F)cc2)nc(N=Nc2c(O)[nH]c3ccccc23)nc1N1CCOCC1 | 57.7% | 61.4% | 72% | 30.9% | 17.3% | 78.6% | 23.4% | 59.4% | 77.9%
C=C1C(=O)O[C@H]2[C@H]1CC/C(COC(=O)c1cccnc1N)=C\CC[C@@]1(C)O[C@@H]21 | 26.7% | 87% | 22.8% | 5.22% (active) | 8.05% (active) | -15.3% (active) | 28.4% | 9.12% (active) | -76.5% (active)
COc1ccc(-c2cc(-c3nnc(SCC(=O)Nc4ccc(/C(C)=N\O)cc4)o3)c3ccccc3n2)cc1 | 96.3% | 113% | 99.3% | 105% | 109% | 87% | 100% | 95.5% | 118%
C=C1C(=O)O[C@H]2[C@H]1CC/C(COC(=O)CCCCCCCCC(=O)OC/C1=C/CC[C@@]3(C)O[C@H]3[C@H]3OC(=O)C(=C)[C@@H]3CC1)=C\CC[C@@]1(C)O[C@@H]21 | 1.19% (active) | 83.9% | 60.2% | 27.1% | -25.9% (active) | -51.3% (active) | 77.1% | -29.1% (active) | -46.4% (active)
CN(C)C(CNc1oc(-c2cccc3ccccc23)nc1C#N)c1ccco1 (centres undefined) | 101% | 99.9% | 94.9% | 101% | 94% | 86.9% | 91.6% | 90.1% | 93.1%
